# According to PubChem BioAssay:
# Results filed as inconclusive are left out. Activity calls are given as the source filed them.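 The calls were made as follows, unless noted: active = compounds lowering colon cancer cell viability after pretreatment blocking the GSK3B kinase; inactive = the rest.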
# Assays:
# [1] = molecular target: ATP-dependent translocase ABCB1 (Homo sapiens) (UniProt P08183); assay: MDR1 (ABCB1) efflux transporter inhibition, cell-based (AID 377; in the data active = fluorescence slope change above about 50%); conditions: MDR1-expressing cells, fluorescent substrate accumulation slope; stronger effect = higher value; concentration not given here
# [2] = hESC survival regulators, cell-based (AID 493140; call rule not given here;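 also: cells exposed to compounds for four days before counting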); conditions: human embryonic stem cell survival screen; stronger effect = higher value
# [3] = liver-stage malaria parasite growth inhibition, primary screen, cell-based, HepG2, luciferase luminescence, HepG2 viability (AID 624349; in the data active = parasite load remaining mostly below about 12%, no sharp cut-off; inactive = mostly above about 10%;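 also: 100% = mean of DMSO negative control wells on the same plate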); conditions: P. berghei liver stage in HepG2, luciferase luminescence, concentration not given here; parasite load remaining: stronger effect = lower value; viability: measured here: HepG2 viability without parasites
# [4] = stimulators of nuclear beta-catenin in C2C12, primary screen, imaging, WNT3A-conditioned medium, mouse C2C12, NPC library (AID 1117326; in the data active = nuclear beta-catenin stimulation mostly above about 4.2%, no sharp cut-off; inactive = mostly below about 10%); conditions: stronger effect = higher value
# [5] = stimulators of insulin release from INS-1E, primary screen, cell-based, 5 mM glucose, NPC library (AID 1117329;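 active = compound raises insulin release from rat beta cells at 5 mM glucose, no numeric limit stated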); conditions: rat INS-1E insulin secretion, at 10 µM, stronger effect = higher value
# [6] = growth inhibition of GSK3B-pretreated HCT116 cells – cell-based, CellTiter-Glo, 0.2 to 20 µM (AID 1117336); conditions: HCT116 viability after GSK3B inhibitor, at 20 µM, stronger effect = higher value
# [7] = inhibition of endothelial tube formation, primary screen, imaging, VEGF stimulated, CD31 staining, tube area, NPC library (AID 1117340;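 active = compound that reduces growth-factor-driven endothelial tube area in a mixed cell culture, no cutoff stated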); conditions: VEGF-stimulated ADSC/ECFC co-culture, at 10 µM, stronger effect = higher value
# [8] = glucagon-like peptide 1 release enhancers, primary assay, NCI-H716 cell line, NPC library (AID 1117341;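 active = compound raises GLP1 secretion from the human gut endocrine cells, with no numeric limit stated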); conditions: NCI-H716 cells, at 10 µM, stronger effect = higher value
# [9] = HCT116 colon cancer cell growth inhibition, primary screen, CellTiter-Glo luminescence, NPC library (AID 1117342;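 active = compounds that lower survival of HCT116 colon cancer cells in the luminescence readout, no numeric limit stated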); conditions: at 20 µM (top of the series)
# [10] = CellTiter-Glo luminescent readout of SW480 viability loss, NPC library primary (AID 1117343;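 active = compounds that lower viability of the colon cancer cells in the luminescence readout, with no numeric limit stated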); conditions: CellTiter-Glo luminescence; at 20 µM (top of the series) unless noted
# [11] = decreased DLD-1 cellular survival, CellTiter-Glo luminescent readout, NPC compound collection, primary HTS (AID 1117346;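 active = compounds that lower survival of DLD-1 colon cancer cells in the luminescence readout, no cutoff given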); conditions: DLD-1 viability, CellTiter-Glo luminescence; at 20 µM (top of the series)
# [12] = sensitizers of A549 cells to miR-34 induction, primary screen, imaging, A549 dox-inducible miR-34, nuclei and caspase counts (AID 1347080;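 active = compounds whose cell count with miR-34 switched on is under 0.7 times the count with it off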); conditions: A549 miR-34 inducible, Hoechst nuclei count, 48 h
# [13] = survival rescue of mitochondrial mutant cells in low glucose, primary screen, MELAS cybrids, Rieske KO mouse fibroblasts, CellTiter-Glo (AID 1508586;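 active = mean z-score across replicates of 1.96 or higher in either the MELAS or the Rieske mutant cell line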;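 also: z relative to plate mean and SD of compound and empty wells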)
# [14] = molecular target: NAD(+) hydrolase SARM1 (Homo sapiens) (UniProt Q6SZW1); assay: SARM1 TIR NADase inhibitors, cell lysate, NAD-Glo luminescence (AID 1508614;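 active = compound whose remaining NAD level is above about 45 nM, limit read from the data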;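 also: higher remaining NAD means stronger inhibition of SARM1 NADase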); conditions: SAM-TIR HEK293T lysate NADase, at 1 µM, stronger effect = higher value
# [15] = molecular target: Mitogen-activated protein kinase 7 (Homo sapiens) (UniProt Q13164); assay: ERK5 transactivation activators in reporter cells, primary screen, cell-based, HTS (AID 1508626;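 active = luciferase signal above three times the same-plate solvent-only control wells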;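 also: luciferase driven by Gal4-ERK5 fusion binding five Gal4 sites before minimal TATA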); conditions: HeLa Gal4-ERK5 transactivation, 18 h, at 5 µM, stronger effect = higher value
# [16] = viability rescue of complex I mutant cybrids, primary screen, cell-based, galactose medium, ATP luminescence (AID 1645843;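 active = z-score of at least 1.8 in each of two replicates, scored against plate mean and spread of sample wells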;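 also: positive z means more ATP and so rescue of galactose-driven cybrid death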); conditions: complex I mutant cybrid cells, 72 h, stronger effect = higher value
# [17] = stronger effect = lower value, cell number ratio, induced over uninduced
# [18] = measured here: relative caspase fold change +Dox/-Dox
# [19] = measured here: total cells with miR-34 induction, stronger effect = lower value
# [20] = measured here: total cells without miR-34 induction
# [21] = MELAS cybrid survival, CellTiter-Glo 48 h, stronger effect = higher value
# [22] = Rieske KO mouse fibroblast survival, CellTiter-Glo 72 h
# NAD(+) hydrolase SARM1 (Homo sapiens), sequence (Q6SZW1 whole entry, looked up, the tested form may be a part): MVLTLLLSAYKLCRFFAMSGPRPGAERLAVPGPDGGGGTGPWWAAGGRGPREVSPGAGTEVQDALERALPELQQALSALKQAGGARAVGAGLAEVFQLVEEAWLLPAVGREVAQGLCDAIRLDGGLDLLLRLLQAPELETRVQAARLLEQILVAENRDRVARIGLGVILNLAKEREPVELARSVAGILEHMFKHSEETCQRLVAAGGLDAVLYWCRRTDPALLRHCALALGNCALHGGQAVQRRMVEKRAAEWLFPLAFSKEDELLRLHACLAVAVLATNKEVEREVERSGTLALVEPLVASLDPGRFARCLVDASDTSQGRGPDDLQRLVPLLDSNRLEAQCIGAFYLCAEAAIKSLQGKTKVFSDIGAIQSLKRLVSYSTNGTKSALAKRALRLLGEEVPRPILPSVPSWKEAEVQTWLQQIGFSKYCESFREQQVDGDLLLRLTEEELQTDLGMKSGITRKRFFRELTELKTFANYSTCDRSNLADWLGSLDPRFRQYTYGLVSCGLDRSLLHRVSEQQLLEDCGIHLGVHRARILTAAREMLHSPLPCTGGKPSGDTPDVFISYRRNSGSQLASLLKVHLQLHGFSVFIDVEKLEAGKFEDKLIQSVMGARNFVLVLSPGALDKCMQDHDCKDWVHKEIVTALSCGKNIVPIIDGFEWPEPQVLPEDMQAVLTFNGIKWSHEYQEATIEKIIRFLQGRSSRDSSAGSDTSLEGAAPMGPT
# ATP-dependent translocase ABCB1 (Homo sapiens), sequence (P08183 whole entry, looked up): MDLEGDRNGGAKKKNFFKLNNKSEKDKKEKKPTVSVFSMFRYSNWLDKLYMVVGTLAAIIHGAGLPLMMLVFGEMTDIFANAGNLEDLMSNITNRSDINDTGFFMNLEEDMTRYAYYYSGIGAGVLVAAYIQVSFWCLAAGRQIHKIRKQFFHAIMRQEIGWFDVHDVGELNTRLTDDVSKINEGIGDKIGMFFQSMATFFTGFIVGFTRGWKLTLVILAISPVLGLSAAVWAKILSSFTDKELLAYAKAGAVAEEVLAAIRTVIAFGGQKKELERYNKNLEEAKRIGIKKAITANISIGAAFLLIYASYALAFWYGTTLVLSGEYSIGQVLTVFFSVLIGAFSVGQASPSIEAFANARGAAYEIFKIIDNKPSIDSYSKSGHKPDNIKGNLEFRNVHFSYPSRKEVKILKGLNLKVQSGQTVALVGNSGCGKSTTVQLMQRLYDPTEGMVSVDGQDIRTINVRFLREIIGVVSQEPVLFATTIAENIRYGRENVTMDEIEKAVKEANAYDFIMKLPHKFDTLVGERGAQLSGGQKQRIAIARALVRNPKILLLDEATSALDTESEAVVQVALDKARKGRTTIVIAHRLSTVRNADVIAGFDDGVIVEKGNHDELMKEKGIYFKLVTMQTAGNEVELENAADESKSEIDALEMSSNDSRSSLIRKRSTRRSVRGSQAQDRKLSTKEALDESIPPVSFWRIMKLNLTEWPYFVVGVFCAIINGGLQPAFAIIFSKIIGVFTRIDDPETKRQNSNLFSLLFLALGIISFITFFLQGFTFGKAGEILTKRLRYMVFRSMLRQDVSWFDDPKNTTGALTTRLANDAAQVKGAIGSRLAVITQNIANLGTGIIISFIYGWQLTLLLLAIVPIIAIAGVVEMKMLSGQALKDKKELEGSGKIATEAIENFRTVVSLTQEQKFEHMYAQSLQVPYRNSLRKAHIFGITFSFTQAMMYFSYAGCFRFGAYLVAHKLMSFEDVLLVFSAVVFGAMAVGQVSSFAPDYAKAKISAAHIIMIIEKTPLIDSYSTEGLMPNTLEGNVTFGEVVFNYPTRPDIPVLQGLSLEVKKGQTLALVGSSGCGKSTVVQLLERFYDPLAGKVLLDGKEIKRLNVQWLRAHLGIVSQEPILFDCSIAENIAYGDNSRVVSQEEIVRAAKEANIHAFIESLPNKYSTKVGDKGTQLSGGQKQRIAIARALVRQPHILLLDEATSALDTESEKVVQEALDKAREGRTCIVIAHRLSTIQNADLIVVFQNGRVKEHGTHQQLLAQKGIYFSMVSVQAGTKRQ
# Mitogen-activated protein kinase 7 (Homo sapiens), sequence (Q13164 whole entry, looked up, the tested form may be a part): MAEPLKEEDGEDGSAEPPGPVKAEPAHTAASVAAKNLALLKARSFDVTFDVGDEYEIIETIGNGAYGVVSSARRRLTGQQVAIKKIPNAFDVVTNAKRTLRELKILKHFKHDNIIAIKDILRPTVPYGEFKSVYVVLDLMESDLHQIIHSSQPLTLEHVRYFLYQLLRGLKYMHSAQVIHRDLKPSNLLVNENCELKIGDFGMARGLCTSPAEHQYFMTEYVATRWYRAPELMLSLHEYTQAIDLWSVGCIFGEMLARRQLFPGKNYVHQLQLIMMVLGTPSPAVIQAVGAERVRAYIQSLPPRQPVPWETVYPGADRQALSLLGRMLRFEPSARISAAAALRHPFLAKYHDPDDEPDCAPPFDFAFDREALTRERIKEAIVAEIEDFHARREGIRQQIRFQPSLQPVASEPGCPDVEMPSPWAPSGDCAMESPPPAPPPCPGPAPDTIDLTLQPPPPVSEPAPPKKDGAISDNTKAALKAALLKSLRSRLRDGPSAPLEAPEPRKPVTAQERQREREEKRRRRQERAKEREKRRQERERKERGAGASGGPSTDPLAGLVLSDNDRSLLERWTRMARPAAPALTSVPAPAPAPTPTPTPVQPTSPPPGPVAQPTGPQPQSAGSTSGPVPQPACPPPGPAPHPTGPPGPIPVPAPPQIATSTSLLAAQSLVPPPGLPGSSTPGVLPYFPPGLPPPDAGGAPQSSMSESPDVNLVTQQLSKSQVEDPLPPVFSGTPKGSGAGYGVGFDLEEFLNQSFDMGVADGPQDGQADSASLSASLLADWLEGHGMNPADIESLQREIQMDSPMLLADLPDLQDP
compound,measurement,setting,value
CC1(C)[C@@H](OC(=O)CCC(=O)O)CC[C@]2(C)[C@H]3C(=O)C=C4[C@@H]5C[C@@](C)(C(=O)O)CC[C@]5(C)CC[C@@]4(C)[C@]3(C)CC[C@@H]12,fluorescence slope change,[1],123% (active)
same,survival,[2],4.33 (inactive)
same,parasite load remaining,[3],77.3% (inactive)
same,viability,[3],94.7%
same,nuclear beta-catenin stimulation,[4]; at 10 µM,4.8% (inactive)
same,nuclear beta-catenin stimulation,"[4]; stimulation, at 2 µM",1.3%
same,insulin secretion stimulation,[5],-1% (inactive)
same,viability decrease,[6],50.3% (active)
same,tube area decrease,[7],15.3% (inactive)
same,GLP1 secretion stimulation,[8],2.7% (inactive)
same,inhibition of viability,[9],43.6% (inactive)
same,viability decrease (inhibition),[10],15.1% (inactive)
same,viability decrease (inhibition),[11],35.6% (inactive)
same,fold change,[12]; [17],0.87 (inactive)
same,fold change,[12]; [18],1.72
same,cell count,[12]; [19],9330
same,cell count,[12]; [20],10700
same,z-score,[13]; [21],0.704 (inactive)
same,z-score,[13]; [22],0.0878
same,remaining NAD,[14],10 nM (inactive)
same,luciferase signal,[15],60 AU (inactive)
O=C(NCC1CN(c2ccc(N3CCOCC3=O)cc2)C(=O)O1)c1ccc(Cl)s1 (stereo not given),nuclear beta-catenin stimulation,[4]; at 10 µM,1.8% (inactive)
same,nuclear beta-catenin stimulation,"[4]; stimulation, at 2 µM",-0.7%
same,insulin secretion stimulation,[5],0.5% (inactive)
same,viability decrease,[6],55.9% (active)
same,tube area decrease,[7],-0.6% (inactive)
same,GLP1 secretion stimulation,[8],-0.6% (inactive)
same,inhibition of viability,[9],51.2% (active)
same,viability decrease (inhibition),[10],-16% (inactive)
same,viability decrease (inhibition),[11],9.9% (inactive)
same,fold change,[12]; [17],0.99 (inactive)
same,fold change,[12]; [18],0.417
same,cell count,[12]; [19],7630
same,cell count,[12]; [20],7700
same,z-score,[13]; [21],-0.316 (inactive)
same,z-score,[13]; [22],-0.0771
CC[C@H](c1ccc(O)cc1)[C@@H](CC)c1ccc(O)cc1,parasite load remaining,[3],16.7% (inactive)
same,viability,[3],82%
same,nuclear beta-catenin stimulation,[4]; at 10 µM,11.6% (inactive)
same,nuclear beta-catenin stimulation,"[4]; stimulation, at 2 µM",2.5%
same,insulin secretion stimulation,[5],1.4% (inactive)
same,viability decrease,[6],89.6% (active)
same,tube area decrease,[7],20.9% (inactive)
same,GLP1 secretion stimulation,[8],40% (active)
same,inhibition of viability,[9],97% (active)
same,viability decrease (inhibition),[10],118% (active)
same,viability decrease (inhibition),[11],101% (active)
same,fold change,[12]; [17],0.78 (inactive)
same,fold change,[12]; [18],0.948
same,cell count,[12]; [19],7720
same,cell count,[12]; [20],9900
same,z-score,[13]; [21],-1.4 (inactive)
same,z-score,[13]; [22],-0.231
same,remaining NAD,[14],10 nM (inactive)
same,z-score,[16],-0.325 (inactive)
